This is an account of results in ChEMBL document CHEMBL1157539, “Thousands of chemical starting points for antimalarial lead identification” (Nature, 2010).

Common to all, as to assay type: functional
The test system of test [1] is Plasmodium falciparum. Put plainly: GSK_TCMDC: Inhibition of Plasmodium falciparum 3D7 in whole red blood cells, using parasite LDH activity as an index of growth. Test compounds present at 2uM.
The subject of test [2] is Plasmodium falciparum. Put plainly: GSK_TCMDC: Inhibition of Plasmodium falciparum Dd2 in whole red blood cells, using parasite LDH activity as an index of growth. Test compounds present at 2uM.
Another test concerns HepG2. As to the kind of experiment: GSK_TCMDC: Percent inhibition of human HepG2 cell line. Test compounds present at 10uM.

A word on the Inhibition: it is how much of the control response was suppressed. A high value points to strong suppression.

The structures appear in SMILES notation.

`CCNc1cc(C(=O)N[C@@H](Cc2ccccc2)[C@H](O)CNC23CCC(CC2)C3)cc(N2CCCCS2(=O)=O)c1.Cl`: the Inhibition in the test on Plasmodium falciparum [1] is reported as 97%; in the test on Plasmodium falciparum [2] it was 99%; with HepG2, 22%.

For the compound `Cl.c1ccc(COc2ccc(Nc3ncnc4ccc(-c5ccc(CN6CCSCC6)o5)cc34)cc2)cc1`, the Inhibition in the test on Plasmodium falciparum [1] is given as 94%; with Plasmodium falciparum [2], 4%; in the test on HepG2, 4%.

For `CCNc1cc(C)nc(Nc2ccccc2)n1`, the Inhibition stood at 92% in the test with Plasmodium falciparum [1], 8% with Plasmodium falciparum [2] and 16% with HepG2.

For the compound `O=C(/C=C/c1ccc(Cl)c(Cl)c1)NCCCCN1CCC(c2c[nH]c3ccccc23)CC1`, the Inhibition in the test on Plasmodium falciparum [1] turned out to be 91%; with Plasmodium falciparum [2], 11%; in the test on HepG2, 57%.

For `CC(=O)N(C)c1cccc(C(=O)Nc2cccc(-c3cccc(-c4nc5cc(C(F)(F)F)ccc5[nH]4)c3)c2)c1`, the Inhibition in the test with Plasmodium falciparum [1] is reported as 97%; in the test with Plasmodium falciparum [2] it was 41%; in the test with HepG2 it was 49%.

Regarding `O=C(N[C@H]1CCN(Cc2ccc(OC3CCN(Cc4ccccc4)CC3)c(Br)c2)C1)c1ccc(Cl)c(Cl)c1.O=C(O)C(F)(F)F`, the Inhibition was determined as 100% in the test with Plasmodium falciparum [1], 30% in the test with Plasmodium falciparum [2] and 55% in the test on HepG2.

As to `CCN(CC)CC(O)Cc1c2ccc([N+](=O)[O-])cc2nc2cc(OC)c(OC)cc12` (stereo not drawn), the Inhibition worked out at 100% in the test on Plasmodium falciparum [1], 37% with Plasmodium falciparum [2] and 41% with HepG2.

For `CCc1c(C(=O)NC2CCC(N3CCC(c4ccccc4OC)CC3)CC2)[nH]c2ccc(OC)cc12` (stereo not drawn), the figures for the Inhibition in the test on Plasmodium falciparum [1], in the test on Plasmodium falciparum [2] and with HepG2 were 100%, 99% and 43%, respectively.

For the compound `O=C(NC1CCC(N2CCCC(OCc3ccccc3)C2)CC1)c1cc2ccccc2[nH]1` (stereo not drawn), the results for the Inhibition in the test with Plasmodium falciparum [1], in the test on Plasmodium falciparum [2] and in the test with HepG2 were 94%, 11% and 38%, respectively.

Turning to `COc1ccc(CN2CCN(C(=O)c3cccs3)CC2)c(O)c1`, the Inhibition in the test on Plasmodium falciparum [1] was 97%; with Plasmodium falciparum [2], 2%; with HepG2, 7%.

Consider `Cc1ccc2c(=NN=CC=Cc3ccccc3)cc(C)[nH]c2c1`, for which the values for the Inhibition in the test on Plasmodium falciparum [1], in the test on Plasmodium falciparum [2] and in the test on HepG2 were 92%, 13% and 3%, respectively.

In the case of `OCc1ccc2nc3c(cc2c1)-c1cccc2cccc-3c12`, the Inhibition in the test on Plasmodium falciparum [1] worked out at 96%; with Plasmodium falciparum [2] it was 0%; in the test on HepG2, 16%.

Regarding `NS(=O)(=O)c1ccccc1Nc1nc(Nc2ccc(N3CCOCC3)cc2)nc2c1CCC2.O=CO`, the Inhibition in the test with Plasmodium falciparum [1] came to 96%; with Plasmodium falciparum [2] it was 99%; with HepG2, 21%.

With `O=C(/C=C/c1ccc(Cl)c(Cl)c1)N1CCC(CCCN2CCC(c3c[nH]c4ccc(O)cc34)CC2)CC1`, the Inhibition in the test with Plasmodium falciparum [1] was found to be 100%; in the test on Plasmodium falciparum [2], 99%; with HepG2, 60%.

Regarding `Cc1nnc2c(NC(=O)NC3CCCC3)cc3ccc(-c4cccc(CN(C)C)c4)cc3n12`, the figures for the Inhibition with Plasmodium falciparum [1], in the test with Plasmodium falciparum [2] and in the test with HepG2 were 90%, 25% and 42%, respectively.

On to `Nc1nc2c(ncn2OC[C@H]2COP(=O)([O-])CO2)c(=O)[nH]1.[Na+]`, for which the Inhibition in the test on Plasmodium falciparum [1] was 92%; with Plasmodium falciparum [2], 32%; in the test with HepG2, 1%.

For the compound `O=C(Nc1cccc(-c2csc(NC(=O)c3ccc4ccccc4c3)n2)c1)c1ccc2ccccc2c1`, the Inhibition in the test with Plasmodium falciparum [1] is recorded as 89%; with Plasmodium falciparum [2], 35%; in the test with HepG2, 3%.

As to `O=C(CCC1CCCC1)N(Cc1ccc(-c2ccc(CNCCc3ccccc3)cc2)cc1)C1CCCNC1.O=C(O)C(F)(F)F` (stereo not drawn), the Inhibition in the test with Plasmodium falciparum [1] is 90%; in the test with Plasmodium falciparum [2], 71%; with HepG2, 99%.

As for `CCCN(Cc1nnc(-c2cccs2)o1)C(=O)CSc1nnnn1-c1ccc(C)c(C)c1`, the Inhibition in the test on Plasmodium falciparum [1] stood at 96%; in the test with Plasmodium falciparum [2] it was 80%; with HepG2, 0%.

As to `CC1(C)C2C=C(CN3CCC(NC(=O)Nc4ccc(Cl)c(Cl)c4)CC3)C1CC2` (stereo not drawn), the Inhibition with Plasmodium falciparum [1] is given as 100%; in the test with Plasmodium falciparum [2], 33%; with HepG2, 28%.

For `Cl.O=C(CCCCCCc1ccccc1)Nc1ccc2nc3c(c(NCc4ccccc4)c2c1)CCCC3`, the Inhibition amounted to 100% with Plasmodium falciparum [1], 98% with Plasmodium falciparum [2] and 19% in the test on HepG2.

In the case of `O=C(NCCN1CCCC1)c1cccc(-c2ccc(-c3nc4ccccc4[nH]3)s2)c1`, the Inhibition is reported as 96% in the test on Plasmodium falciparum [1], 13% with Plasmodium falciparum [2] and 27% with HepG2.

In the case of `Cc1cccc(Nc2nc(N[C@@H]3CCCNC3)nc3cc[nH]c(=O)c23)c1.O=C(O)C(F)(F)F`, the results for the Inhibition in the test with Plasmodium falciparum [1], in the test on Plasmodium falciparum [2] and in the test on HepG2 were 99%, 98% and 55%, respectively.

For the compound `CC1(C)CC(=O)c2c(O)cc(OCc3ccncc3)cc2O1.Cl`, the Inhibition with Plasmodium falciparum [1] amounted to 92%; in the test on Plasmodium falciparum [2], 47%; in the test with HepG2 it was 80%.

With `O=c1cc(NCCCNC(CNCCc2ccccc2)c2cc(Br)cc(Br)c2)[nH]c2ccccc12` (stereo not drawn), the figures for the Inhibition in the test on Plasmodium falciparum [1], in the test with Plasmodium falciparum [2] and with HepG2 were 93%, 53% and 0%, respectively.

Regarding `CCN(CC1CCN(CC2(O)CCOCC2)CC1)c1cc(C)nc(Nc2ccc(Cl)cc2)n1`, the values for the Inhibition in the test with Plasmodium falciparum [1], in the test with Plasmodium falciparum [2] and in the test on HepG2 were 100%, 99% and 34%, respectively.

On to `COc1ccc(CN2CCCN(Cc3ccc(C(=O)Nc4ccc(Cl)cc4)cc3)CC2)cc1.O=C(O)C(F)(F)F`, for which the Inhibition in the test with Plasmodium falciparum [1] came out at 91%; with Plasmodium falciparum [2], 3%; with HepG2, 46%.

For the compound `Br.C=CCNC(CCCCC)c1ccc(OCCOc2ccc(C(CCCCC)NCC=C)cc2)cc1` (stereo not drawn), the Inhibition in the test with Plasmodium falciparum [1] was determined as 88%; with Plasmodium falciparum [2], 48%; in the test with HepG2, 100%.

Consider `COc1ccc(NC(=O)c2ccc(Br)c(C)c2)cc1N1CCN(CCCc2c[nH]c3ccccc23)CC1`, for which the Inhibition with Plasmodium falciparum [1] is 100%; in the test on Plasmodium falciparum [2], 64%; in the test with HepG2 it was 21%.

As to `O=S(=O)(ON=C1CCc2ccccc21)c1ccc(Cl)cc1`, the Inhibition in the test on Plasmodium falciparum [1] is given as 100%; in the test on Plasmodium falciparum [2], 79%; in the test with HepG2, 0%.

As to `CCOC(=O)c1c(C)n(-c2ccccc2)c2ccc(OC(=O)c3ccc(S(=O)(=O)N(CC)CC)cc3)cc12`, the Inhibition in the test with Plasmodium falciparum [1] is listed as 94%; with Plasmodium falciparum [2], 63%; with HepG2 it was 0%.
